Data reported in ChEMBL document CHEMBL4513216, “Probing the Open Global Health Chemical Diversity Library for Multistage-Active Starting Points for Next-Generation Antimalarials” (ACS Infect Dis, 2020).
Among all 69,000 compounds or so, about 8,600 (12%) showed an effect of 50% or more. Shown is part of a subset that was picked to be rich in strong results.

Each molecule was assayed on Plasmodium berghei (assay: Screen against P. berghei liver stage (PbLuc), transformed with Luciferase, at 10uM). Settings: tested at 10 uM.
Assay type: functional, HepG2

SMILES	INHIBITION
Cc1csc2ncc(-c3ccnc(N4CCCN(C)CC4)n3)c(=O)n12	26.3%
FC(F)(F)c1ccnc(N2CCCN(Cc3ccccn3)CC2)n1	-1.7%
CC(C)CN1CCc2[nH]cnc2C12CCN(C(=O)c1cc[nH]n1)CC2	48.5%
CC(C)(C)SCC(=O)NC(C)(C(N)=O)c1cccc(Cl)c1 (centres undefined)	-19.5%
Cc1cc(NC(=O)CCN2CCCC2Cn2cccn2)no1 (centres undefined)	31.9%
CCn1nc(C)c(CNC(=O)NCC(C)(O)c2ccccc2)c1C (centres undefined)	-6.12%
CCc1ncc(C(=O)N2CCCN(C3CCCCC3)CC2)cn1	37.7%
CC(C)(C)C(=O)N1C[C@H](c2ccsc2)[C@H]2CN(C3CCCCC3)CC[C@H]21	50.8%
COc1cccc(CN2CC(O)CN(C(=O)C3CCC3)CC2=O)c1OC (centres undefined)	49.5%
Cc1cc(C)n2c(CCCNS(=O)(=O)c3cccs3)nnc2n1	31.3%
CN1CCN(C(=O)CCCc2ccccc2)CC(O)(Cn2cccn2)C1 (centres undefined)	26.65%
O=C(CN1C(=O)CCNC1=O)N1CCC(c2ccc(F)cc2)C1 (centres undefined)	33.4%
CC(C)c1cc(C(=O)N2CCN(Cc3ccsc3)CC2)n[nH]1	36.3%
CN(C(=O)CCNC(=O)NC1CCCCC1)c1ccccc1	27.6%
CC1CN(c2ccc(NC(=O)Cn3cccn3)cc2)CCO1 (centres undefined)	16.5%
CCc1nnc(Nc2cccc(C3CCN(c4cnccn4)CC3)n2)s1	36.4%
CCc1cnc(N)nc1NCCN1CCCCC1	5.14%
CC(Nc1c(F)cc(C#N)cc1F)c1cccc(S(N)(=O)=O)c1 (centres undefined)	-68.1%
CCOCC1c2c(cnn2CC2CC2)CCN1Cc1nccs1 (centres undefined)	30.3%
CCOc1ccc(CN2CCOCC2c2[nH]ncc2C)cc1CO (centres undefined)	29.65%
CNc1cc(C)nc(C2COCCN2CCOc2ccc(F)cc2)n1 (centres undefined)	-12.625%
CCCN1CCC(Cc2noc(-c3cc4cccnc4nc3C)n2)CC1	12.9%

SMILES	INHIBITION
CN(C)C1CCC2(CCN(Cc3nccn3C)CC2)c2ccccc21 (centres undefined)	66.3%
CCn1cc(C2CCN(Cc3ccnc(N(C)C)c3)CC2)cn1	66.7%
O=C(CS(=O)(=O)Cc1ccc(F)cc1)NC1CCCCNC1=O (centres undefined)	-90.9%
Cc1[nH]c(=O)[nH]c(=O)c1CC(=O)N1CCCN(CC2CC2)C(C(C)C)C1 (centres undefined)	-69.3%
Cc1csc(C2CCCCN2C(=O)CN(C)C(C)C)n1 (centres undefined)	-19.9%
O=C(C1CCOCC1)N1CCO[C@H]2[C@H](OCC3CC3)CC[C@@H]21	-37.4%
CCc1ccc(C2CCCN2C(=O)Cc2ccc(NC(C)=O)cc2)o1 (centres undefined)	65.8%
Cc1ccccc1N1CCN(C(=O)c2cnc(N(C)C)nc2C)C(C)C1 (centres undefined)	25.8%
COc1cc(C(=O)N2CCCC2c2noc(C(C)C)n2)on1 (centres undefined)	-2.143%
COc1ccc2cc(CN(C)CCN3CCCCC3=O)c(=O)[nH]c2c1	-15.1%
Cc1cnn(C2(C(=O)O)CCN(Cc3oc4ccccc4c3C)CC2)c1	-0.613%
Cn1ccnc1C(O)c1ccccc1N1CCN(Cc2ccsc2)CC1 (centres undefined)	53.75%
O=c1c(NCCc2ccc(O)cc2)c(NCc2ccncc2)c1=O	32.1%
CCn1ccnc1CN1CCN(CCOc2cccc(C#N)c2)CC1	23.2%
CNc1nc(C(=O)N2C[C@@H]3CC[C@H]2CN(S(C)(=O)=O)C3)cs1	7.1%
O=C(CN1CCc2cncnc2C1)NC(c1ccccc1)C1CC1 (centres undefined)	24.4%
CS(=O)(=O)CCN1CCC(Nc2c(Cl)cccc2C#N)CC1	52.6%
Cc1cc(C(=O)N2CCC3(C2)CN(c2cccnc2)C(=O)CN3C)[nH]n1 (centres undefined)	22.4%
CC(=O)N[C@@H]1CN(Cc2ccc(F)cc2F)C[C@H]1c1ccc(C)o1	-14.1%
CCS(=O)(=O)N1CCC2(CCN(Cc3nccs3)CC2)CC1	26.5%
CCNc1ncc(C(=O)NCc2csc(-c3cnccn3)n2)cn1	-10.5%
Cn1cc(C2CCCN2Cc2cscn2)cn1 (centres undefined)	42%

SMILES	INHIBITION
Nc1nc2c(c(N3CCSCC3)n1)CCN(Cc1ccccn1)CC2	66.5%
CC(C)C1CN(C(=O)c2ccc(Cl)cn2)CCCN1CC1CC1 (centres undefined)	14.9%
Cc1ccccc1CN(C)CC(O)COCc1ccccc1Cl (centres undefined)	60%
CC(C)SCC(=O)N1CCCn2nc(C(=O)Nc3ccccc3)cc2C1	-59.9%
CN1CC2(CCNCC2)COc2ccccc2S1(=O)=O	-15.7%
Fc1ccccc1CN1CCCN(c2ncnc3[nH]ccc23)CC1	26.9%
CN1CC[C@H](N(C)Cc2ccccc2)C[C@H](O)C1	18.4%
CC(=O)N1C[C@@H](F)[C@@H](OCc2nc3ccccc3o2)C1	-15.6%
O=C(NC1CC1)[C@@H]1CCO[C@@H]2CCN(CC3CCC3)C[C@@H]21	91%
CC(C)c1nnc2ccc(N3CCC(C(=O)Nc4nccs4)CC3)nn12	79.8%
Cc1nn(C)c(C)c1C1CCCN1C(=O)c1ccc(N(C)C)nn1 (centres undefined)	-71.1%
O=C(NCC1CN(c2ncccn2)Cc2nccn2C1)c1cccnc1 (centres undefined)	-86.4%
CS(=O)(=O)N1Cc2ccccc2CC2(CCN(Cc3ccccn3)C2)C1 (centres undefined)	40%
COc1cccc(C(=O)NC(C)CCN2CCOCC2)c1F (centres undefined)	34.1%
CCCS(=O)(=O)N1C[C@@H](c2nc(C)no2)C[C@H]2OCC[C@H]21	33%
COc1ccc(C[C@H]2CN(C(=O)c3ncccn3)CC[C@@H]2OC)cc1	27.2%
Clc1ccc2nc(N3CCC(NCCCC4CCOC4)CC3)sc2c1 (centres undefined)	88.1%
CN1CCCC1c1ccc(C(=O)Nc2c3c(nn2C)CCC3)s1 (centres undefined)	56%
O[C@@H]1CN(c2nc3ccccc3o2)CC[C@H]1c1ccc2c(c1)OCO2	39.3%
CN(C(=O)c1cc(F)ccc1F)[C@@H]1CC[C@@H](O)[C@@H]1O	2.55%
Cc1ccc(N2CCN(C(=O)[C@@H]3CCC(=O)N3)CC2=O)cc1	4.95%
CC(=O)CSc1nc2c(cnn2CCO)c(=O)[nH]1	-8.41%

SMILES	INHIBITION
CC(=O)c1c(C)nn(CC(=O)N2Cc3cnc(CC(C)C)nc3C2)c1C	27.9%
COCc1ncc(CN2CCC(Oc3ccc(OC)cc3)CC2)cn1	56%
COC[C@@]12CC[C@@H](N3CCOCC3)C[C@H]1CCN(c1nc(CO)cs1)C2	15.8%
CCc1ccc(C(=O)N2CC[C@](C)(O)C(C)(C)C2)[nH]1	-10.6%
Cc1ccc(NC2CCN(C(=O)c3cccnc3O)CC2)nn1	16.8%
CSCC[C@H](N)C(=O)NCc1cc2n(n1)CCCN(C(=O)C1CCC1)C2	28.5%
CN(C)C(=O)CO[C@@H]1CC[C@H]2[C@H]1OCCN2c1ncccn1	20.1%
COCCN1CCC(NCc2cccc(C)c2)C1 (centres undefined)	15.6%
COCCN1CCN(Cc2cnc(C(C)C)nc2)CC1	53.2%
COc1ccc(CN2CCn3c(CNS(C)(=O)=O)nnc3C2)cc1	13.1%
O=C(c1nn[nH]c1Nc1cccc(Cl)c1)N1CCSCC1	8.38%
CCc1noc(CN2CCN(C(=O)C3CC3)CC2)n1	54.4%
CC(=O)N(Cc1noc(C)n1)C1CCN(Cc2ccon2)C1 (centres undefined)	65.5%
COc1ccc(CN2CC[C@H](NC(C)=O)[C@@H](O)CC2)c(OC)c1	35.3%
Cc1nc(CN(C)C2CCN(CCc3ccc4c(c3)CCO4)C2)no1 (centres undefined)	-8.11%
CCN1C[C@H]2[C@@H](C1)N(c1ncc(F)cn1)CC[C@H]2OC	84.5%
COc1ccc(OC)c(C(C)Nc2ncnc3c2NC(=O)CN3)c1 (centres undefined)	24.2%
CN(C)CC(=O)N1CCC2(CCc3ccc(-c4ccncc4)cc32)CC1	21.6%
CNC(=O)C1(N2CCC[C@H]2C(=O)NC2CCCCC2)CCOCC1	-1.36%
CCN1CC(C(=O)NCc2ccc3c(c2)nc(C)n3C)CCC1=O (centres undefined)	11.9%
CCS(=O)(=O)N1CCN(Cc2cccnc2)c2nc(C)ccc2C1	38.1%
COCc1nc2ncc3c(=O)n(-c4cccc(OC)c4)ccc3n2n1	16.1%

SMILES	INHIBITION
CCc1nc(C)cc(N2CCN(C(=O)[C@@H]3C[C@H]4C=C[C@@H]3C4)CC2)n1	-2.09%
CCS(=O)(=O)c1nnc([C@@H](N)Cc2ccccc2)o1	11.6%
Cn1cc(-c2nnc3sc(C4CCC4)nn23)cn1	25.2%
CCCn1nc2c(cc1=O)CN(Cc1ccccn1)CC2	58.3%
CC(=O)NCCNc1nc(C2CCCC2)nc2c1cnn2C	5.23%
CC(C)(C)C(=O)NS(=O)(=O)c1ccc(C#N)cc1C(F)(F)F	39.2%
O=c1[nH]c2ccccc2cc1CNCCCN1CCOCC1	36.4%
OC[C@H]1CCCN1c1nccc(-c2c[nH]nc2C2CCCCC2)n1	54.5%
Cc1ccc(C(=O)N2CCC(Oc3c(C)cccc3C)CC2)c(=O)[nH]1	-1.25%
CCc1cc(NCc2ccc(-n3cncn3)c(C)c2)n(C)n1	79.5%
CC(C)N(CC(C)(C)O)C(=O)NC1CC1	23.5%
CC(C)n1cc(N2CC(C(=O)N3CCC(C(N)=O)CC3)CC2=O)cn1 (centres undefined)	-23.5%
CCc1ncc(CN2CCN(c3cc(NC4CC4)nc(N)n3)CC2)cn1	-55%
CCn1cc2c(n1)CN(Cc1ccc(C)o1)CC2COCC1CC1 (centres undefined)	63.7%
Cc1cc2ccccc2n1CC(=O)NCC(=O)N1CCOCC1	8.41%
CN1CCN(C(=O)c2cc3sccc3n2Cc2ccccc2Cl)CC1	11.7%
COCCCOc1ccc(C(=O)N(C)Cc2cccc(O)c2)cn1	38%
CS(=O)(=O)N1CC(c2ncn3ccccc23)C1	70.4%
COCCC1COC2(CCN(C(=O)c3ccco3)CC2)C1 (centres undefined)	29.6%
O=C(c1ccncc1)N1CCCC1c1cccc(Br)c1 (centres undefined)	15.1%
CCc1ncc(C(=O)N2CCCCC2Cn2cccn2)s1 (centres undefined)	33.6%
